Results filed as inconclusive are left out. Unmarked numbers belong to inactive results. Calls of active or inactive are those of the source. The call rests on the fitted dose curve; in most records, active means well fitted cell-killing curve with a large enough effect in the repeat runs; inconclusive means weak or mixed curves, or effect the other way; inactive means flat fitted curve, though single readings scatter.
Test: qHTS RealTime-Glo MT Cell Viability Assay in HepG2 cells - 40 hour (AID 1224870); further: nearly all actives have a fitted effect of over 50% in size
Conditions: RealTime-Glo luminescence; series mostly up to 76.8 µM; activity change, negative = cytotoxic: at the top concentration
Outline: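 HepG2 cells (600/well) mixed with RealTime-Glo MT reagent, settled 5 h at 37 C/5% CO2 before compound addition. Nonlytic NanoLuc luminescence from viable-cell prosubstrate reduction read repeatedly during 40 h treatment at 37 C.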
On the % scale 0 is the no-effect control and ±100 the full control effect; potency means the concentration at half of the fitted maximal effect.

Row | Compound | activity change, negative = cytotoxic | Potency
1 | CN1CCC[C@@H]1Cc1c[nH]c2ccc(CCS(=O)(=O)c3ccccc3)cc12 | 2.84% [at 35.3 µM] | –
2 | O=Cc1ccc(F)c(Br)c1 | 0.856% | –
3 | Cc1ncc(CO)c(CN)c1O | -2.54% [at 35.3 µM] | –
4 | N#CSCC(=O)O | 1.07% [at 35.3 µM] | –
5 | CCCN(CCC)C(=O)C(CCC(=O)O)NC(=O)c1ccccc1 (centres undefined) | 0.58% [at 35.3 µM] | –
6 | CCN[C@H]1CN(CCCOC)S(=O)(=O)c2sc(S(N)(=O)=O)cc21 | 4.48% [at 35.3 µM] | –
7 | Cc1ccc(C=O)s1 | -2.66% | –
8 | COC(=O)C(C)O (centres undefined) | 1.26% | –
9 | CCOC(=O)NCCC[Si](OCC)(OCC)OCC | 0.622% | –
10 | OCc1ccccc1O | -3.04% [at 35.3 µM] | –
11 | O=C(C(Cl)Cl)N1CCOC12CCCCC2 | -0.218% | –
12 | CCN(CC)C(=O)N(CC)CC | 3.49% | –
13 | O=C1CCCc2ccccc21 | 0.32% | –
14 | COc1ccccc1N1CCN(CCCNc2cc(=O)n(C)c(=O)n2C)CC1 | -0.808% [at 35.3 µM] | –
15 | CC(=O)O[C@H]1CC[C@@]2(C)C(=CC[C@@H]3[C@@H]2CC[C@]2(C)C(C(C)=O)=CC[C@@H]32)C1 | -9.67% [at 35.3 µM] | –
16 | FC(F)(F)C(F)(F)C(F)(F)C(F)(F)C(F)(F)C(F)(F)C(F)(F)C(F)(F)Br | 1.44% [at 35.3 µM] | –
17 | Cn1cnc2c(F)c(Nc3ccc(Br)cc3Cl)c(C(=O)NOCCO)cc21 | – | 674 nM (active)
18 | ClC(Cl)Cl | 11% | –
19 | CCCOc1ccc2c(c1)CC[C@@H]1[C@@H]2CC[C@]2(C)C(OC)CC[C@@H]12 (some centres undefined) | -4.73% [at 35.3 µM] | –
20 | CCN(CC)CC1CCCCN1CC(=O)N1c2ccccc2C(=O)Nc2cccnc21 (centres undefined) | 0.499% [at 35.3 µM] | –

Row | Compound | activity change, negative = cytotoxic | Potency
21 | O=C(Cl)c1cccc([N+](=O)[O-])c1 | 2.07% | –
22 | Cc1cc(NS(=O)(=O)c2ccc(N)cc2)nc(C)n1 | -1.22% [at 35.3 µM] | –
23 | CCCCCCC | -1.37% | –
24 | CCOC(=O)C1CC(=O)C(=C(O)C2CC2)C(=O)C1 (centres undefined) | 3.52% | –
25 | CC(=O)Nc1ccc(C)c(Cl)c1 | 1.91% | –
26 | CCCCCCCCc1ccc(S(=O)(=O)O)cc1 | 4.27% | –
27 | CCOC(=O)C(Br)c1ccccc1 (centres undefined) | 3.67% | –
28 | CCOc1ccc2nc(N)sc2c1 | 0.979% | –
29 | CCCC(CCC)(C(=O)OCC)C(=O)OCC | 1.58% [at 35.3 µM] | –
30 | CCC/C=C/CO | -0.102% | –
31 | CC(=O)OC(C)OC(C)=O | 2.94% | –
32 | OC[C@H]1O[C@@H](O[C@H]2[C@H](O)[C@@H](O)[C@H](O)O[C@@H]2CO)[C@H](O)[C@@H](O)[C@H]1O | 1.53% | –
33 | CC(C)S | -0.922% | –
34 | Clc1cccc(-c2cc(Cl)cc(Cl)c2)c1 | -0.125% | –
35 | CCC1(C)NC(=O)NC1=O (centres undefined) | -0.0399% | –
36 | CCN(CC)CCNC(=O)COc1ccc(Cl)cc1 | -0.237% [at 35.3 µM] | –
37 | CN(C)Cc1ccccc1 | 1.59% | –
38 | COc1ccc(S(=O)(=O)Nc2nnc(CC(C)C)s2)cc1 | 3.21% [at 35.3 µM] | –
39 | O=c1[nH]cnc2c1ncn2[C@@H]1O[C@H](CO)[C@@H](O)[C@H]1O | 1.38% [at 35.3 µM] | –

— PubChem BioAssay (Tox21)
